The text below walks through data of PubChem BioAssay (NCATS).

Values without a mark were called inactive. Results filed as inconclusive are left out. Calls of active or inactive are those of the source. Unless noted, the call rests on the fitted dose curve; in most records, active means well fitted curve in the direction sought with a large enough effect; inconclusive means small, poorly fitted or top-dose-only effect, or another doubt; inactive means no such curve, though single readings can be large; an effect the other way counts as inactive or inconclusive.

Test [1] deals with Lysosomal acid glucosylceramidase (Homo sapiens) (UniProt P04062). Description: Glucocerebrosidase-p2 (AID 348; in the data active means potency below about 10 µM; further: potency means the concentration at half of the fitted maximal effect). The note with it: purified GBA, blue fluorogenic substrate, 40 min. The method, boiled down:
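Normal human glucocerebrosidase (0.2 nM) with blue fluorogenic substrate (80 uM final) in citrate/phosphate pH 5.9 with 10mM sodium taurocholate, 0.01% tween-20; 40 min RT, NaOH/glycine stop; fluorescence Ex 365/Em 440; AC50 from a titration from 0.6 nM upwards.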

Test [2] in a line: AP1 Signaling Pathway (AID 357; active means well fitted curve in either direction with a large enough effect, not every such curve was filed as active;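 further: ME-180 reporter cells stimulated with EGF at its EC50 level; on the % scale 0 is the no-effect control and ±100 the full control effect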). As to conditions: ME-180 AP-1-bla reporter, EGF-induced, beta-lactamase ratio, 5 h; at 7.69 µM (top of the series) unless noted. The method, boiled down: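 A ratiometric CCF4 readout (405 nm excitation; 460 and 530 nm emission) quantified AP-1-driven beta-lactamase in ME-180 cells after 5 h with compound and EC50 EGF; AC50 values were derived for activators and inhibitors.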

The target in test [3] is Cytochrome P450 1A2 (Homo sapiens) (UniProt P05177). The test is described as follows: p450-cyp1a2 (AID 410; calls by dose curve; further: potency means the concentration at half of the fitted maximal effect). The note with it: recombinant CYP1A2, luciferin-ME demethylation, luminescence; series mostly up to 57 µM. The method, boiled down:
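Luminescent demethylation readout: Luciferin-ME (100uM, equal to Km) turned over by 20nM CYP1A2 for 60 min at room temperature after NADPH regeneration addition, following 10 min compound preincubation. Normalization used 57 uM furafylline as full inhibition.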

The nature of test [4]: NFAT Signaling Pathway (AID 444; active means well fitted curve in either direction with a large enough effect, not every such curve was filed as active;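 further: carbachol stimulus at about its EC50 of 1 µM final; on the % scale 0 is the no-effect control and ±100 the full control effect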). As to conditions: Jurkat NFAT-bla M1, carbachol, beta-lactamase ratio, 5 h; at 7.69 µM (top of the series) unless noted. An outline of the steps:
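Jurkat cells carrying an NFAT-driven β-lactamase reporter and co-transfected muscarinic M1 receptor were treated with compound plus carbachol (1 uM final, an EC50 level) for 5 h at 37 °C. CCF4 loading followed for 1 h at RT; 460/530 nm ratio gave %activity.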

Test [5] can be described thus: Stat Signaling Pathway (AID 446; active means well fitted curve in either direction with a large enough effect, not every such curve was filed as active;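 further: ME-180 cervical cancer cells given 40 pM IL-6 alongside compound; SIE-controlled beta-lactamase reporter measured as 460/530 nm FRET emission ratio; on the % scale 0 is the no-effect control and ±100 the full control effect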). As to conditions: ME-180 (cervical carcinoma) SIE beta-lactamase reporter, IL-6 stimulated, 5 h; at 7.69 µM (top of the series) unless noted. The method, boiled down:
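Emission at 460 and 530 nm (excitation 405 nm) reports SIE-controlled beta-lactamase in ME-180 cells. Cells received compound with 40 pM IL-6 for 5 hrs at 37 C; data scaled between 300 pM IL-6 and 125 nM JAK-inhibitor controls.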

Test [6] addresses Glucocorticoid receptor (Homo sapiens) (UniProt P04150). Description: GR-GFP Redistribution (AID 450;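 active means compounds whose dose series gives a full or clear partial fitted curve of increased nuclear translocation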; further: potency means the concentration at half of the fitted maximal effect). As to conditions: U2OS GR-GFP nuclear translocation, laser cytometry, 2 h.
For test [7] the target is unchanged. Description: GR-EFC Redistribution (AID 451; calls by dose curve; further: potency means the concentration at half of the fitted maximal effect). As to conditions: CHO-K1 GR-EFC translocation, beta-gal luminescence, 2 h. An outline of the steps: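 CHO-K1 cells stably expressing nuclear-localized β-gal enzyme acceptor and GR fused C-terminally to the enzyme donor fragment; ligand-driven nuclear translocation restores β-gal by complementation. Compounds titrated up to 46 uM final, 2 h at 37 °C; luminescence read.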

In test [8] the target is Mitogen-activated protein kinase 10 (Mus musculus) (UniProt Q61831). The test is described as follows: JNK3 AlphaScreen Assay (AID 530; active means well fitted curve in either direction with a large enough effect, not every such curve was filed as active;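 further: kinase came from lysate of stimulated human HepG2 cells; signal reports phosphorylation of biotinylated GST-cJun 1-79 at Ser73 with 10 µM ATP; on the % scale 0 is the no-effect control and ±100 the full control effect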). As to conditions: JNK3 lysate, c-Jun phosphorylation; series mostly up to 57.1 µM. An outline of the steps:
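Phosphorylation of biotinylated GST-cJun(1-79) at Ser73 is measured by AlphaScreen proximity luminescence. Enzyme is JNK3 in HepG2 lysates activated with interleukin-1beta and tumor necrosis factor alpha; ATP is 10 uM final.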
(In general: Alpha assays give light when donor and acceptor beads are brought close together.)

Test [9] has as its target 3',5'-cyclic-AMP phosphodiesterase 4B (Homo sapiens) (UniProt Q07343). The test is described as follows: qHTS Assay for Inhibitors of PDE-IV (AID 607; active means well fitted activation curve with a large enough effect in the main read-out, with a control signal flat, not every such curve was filed as active; further: % of control where 0% means no effect). As to conditions: HEK293 ACTOne CNG channel cells, membrane potential fluorescence; series mostly up to 22.9 µM. The method, boiled down: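 The readout is membrane depolarisation from a cAMP-sensing CNG channel, detected with a potential dye at ex 535/em 590. Cells were HEK293-derived (endogenous PDE-IV) at 1000 cells/well, titrated up to 22.9 uM final.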
A general note: qHTS replaces the single test concentration by a dilution series.

The target in test [10] is Cytochrome P450 3A4 (Homo sapiens) (UniProt P08684). Description: qHTS Assay for Activators of Cytochrome P450 3A4 (AID 885). Further: nearly all actives have a fitted effect of over 65% in size. The note with it: recombinant CYP3A4, Luciferin-PPXE luminescence, 60 min; series mostly up to 57.1 µM. An outline of the steps: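 Activators are scored by enhanced luminescence from CYP3A4 conversion of luciferin-PPXE (25uM, equal to KM) to luciferin, after 60 min at RT with an NADPH-regenerating system.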

Test [11] concerns the target Dual specificity protein kinase CLK4 (Homo sapiens) (UniProt Q9HAZ1). Description: qHTS Assay for Inhibitors of CDC-like Kinase 4 (Kinase-Glo Assay) (AID 1770). Further: nearly all actives have a fitted effect of over 65% in size. Further: potency means the concentration at half of the fitted maximal effect. As to conditions: recombinant Clk4, Kinase-Glo ATP depletion luminescence; series mostly up to 66.7 µM. An outline of the steps: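 25 nM Clk4 with 100 uM RS repeat peptide and 1 uM ATP (final) in Tris pH7.5, 10 mM MgCl2, 4.5 h at room temperature. Remaining ATP measured by Kinase-Glo luciferase luminescence.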

For test [12] the target is unchanged. Description: qHTS Assay for Inhibitors of CDC-like Kinase 4 (ADP-Glo Assay) (AID 1771). Further: nearly all actives have a fitted effect of over 70% in size. Further: potency means the concentration at half of the fitted maximal effect. The note with it: recombinant CLK4, ADP-Glo luminescence; series mostly up to 80 µM. An outline of the steps: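 ADP production was read by ADP-Glo luminescence after residual ATP depletion, following 1 h room-temperature reaction of 25 nM Clk4, 1 uM ATP and 100 uM RS peptide with MgCl2, EGTA, DTT and Triton X-100.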

For test [13] the target is unchanged. Description: qHTS Assay for Inhibitors of CDC-like Kinase 4 (ADP-FP Assay) (AID 1795). Further: nearly all actives have a fitted effect of over 60% in size. Further: potency means the concentration at half of the fitted maximal effect. As to conditions: Transcreener ADP fluorescence polarization; series mostly up to 50 µM. An outline of the steps:
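Recombinant Clk4 (6.25 nM) phosphorylated 100 uM RS repeat peptide with 1 uM ATP in 25 mM Tris pH 7.5, 10 mM MgCl2, 0.5 mM EGTA, 2.5 mM DTT, 0.01% Triton X-100 for 1 h. ADP was detected by Transcreener ADP2 competitive fluorescence polarization after 30 min at room temperature.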

For test [14], the target named is Ubiquitin carboxyl-terminal hydrolase 1 (Homo sapiens) (UniProt O94782). Description: Inhibitors of USP1/UAF1: Pilot qHTS (AID 504865).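 Further: rhodamine fluorescence freed from ubiquitin-rhodamine substrate followed over time; top concentration of the series differs between compounds; on the % scale 0 is the no-effect control and ±100 the full control effect; nearly all actives have a fitted effect of over 35% in size.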 As to conditions: purified USP1/UAF1, Ub-rhodamine cleavage fluorescence; series mostly up to 54.9 µM. An outline of the steps:
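USP1/UAF1 complex at 1 nM preincubated 15 min at room temperature with compound, then Ub-Rho substrate added at 150 nM final. Fluorescence (480/540 nm) read kinetically in 50 mM HEPES pH 7.8, 0.5 mM EDTA, 1 mM TCEP, 0.1 mg/ml BSA, 0.01% Tween-20.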

The nature of test [15]: Primary qHTS for small molecule stabilizers of the endoplasmic reticulum resident proteome: Secreted ER Calcium Modulated Protein (SERCaMP) assay (AID 1508630). Further: on the % scale 0 is the no-effect control and ±100 the full control effect. The note with it: SH-SY5Y GLuc-SERCaMP (Gaussia luciferase released on ER calcium loss) secretion, thapsigargin, luminescence; series mostly up to 38.4 µM. The method, boiled down: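 The SH-SY5Y reporter protocol was run at 3 concentrations up to 38.3 uM (primary) or 11 concentrations (follow-up): 16 h compound, 100 nM thapsigargin for 4 h, then extracellular luciferase luminescence.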

For test [16], the target named is Cytochrome P450 3A4 (Homo sapiens) (UniProt P08684). The test is described as follows: qHTS Assay for Inhibitors and Substrates of Cytochrome P450 3A4 (AID 884). Further: potency means the concentration at half of the fitted maximal effect; nearly all actives have a fitted effect of over 50% in size. The note with it: recombinant CYP3A4, Luciferin-PPXE luminescence; series mostly up to 57.1 µM. The method, boiled down: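 Luminescent readout of luciferin produced by CYP3A4 (20 nM) dealkylation of Luciferin-PPXE, 25 uM (its KM). NADPH-driven reaction ran 60 min at RT after 10 min compound preincubation; data scaled to 57 uM ketoconazole as 100% inhibition.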

In test [17] the target is Cytochrome P450 2C19 (Homo sapiens) (UniProt P33261). Description: qHTS Assay for Inhibitors and Substrates of Cytochrome P450 2C19 (AID 899). Further: potency means the concentration at half of the fitted maximal effect; nearly all actives have a fitted effect of over 60% in size. The note with it: recombinant CYP2C19, luciferin-H EGE luminescence; series mostly up to 57.1 µM. An outline of the steps: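 NADPH-dependent conversion of Luciferin-H EGE (10uM, at KM) by 5nM enzyme in 50mM KPO4, 60 min at 37C following 10 min compound preincubation. Stopped with luciferin detection buffer; luminescence read after 20 min.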
Sequence of Cytochrome P450 2C19 (Homo sapiens) (P33261 whole entry, looked up): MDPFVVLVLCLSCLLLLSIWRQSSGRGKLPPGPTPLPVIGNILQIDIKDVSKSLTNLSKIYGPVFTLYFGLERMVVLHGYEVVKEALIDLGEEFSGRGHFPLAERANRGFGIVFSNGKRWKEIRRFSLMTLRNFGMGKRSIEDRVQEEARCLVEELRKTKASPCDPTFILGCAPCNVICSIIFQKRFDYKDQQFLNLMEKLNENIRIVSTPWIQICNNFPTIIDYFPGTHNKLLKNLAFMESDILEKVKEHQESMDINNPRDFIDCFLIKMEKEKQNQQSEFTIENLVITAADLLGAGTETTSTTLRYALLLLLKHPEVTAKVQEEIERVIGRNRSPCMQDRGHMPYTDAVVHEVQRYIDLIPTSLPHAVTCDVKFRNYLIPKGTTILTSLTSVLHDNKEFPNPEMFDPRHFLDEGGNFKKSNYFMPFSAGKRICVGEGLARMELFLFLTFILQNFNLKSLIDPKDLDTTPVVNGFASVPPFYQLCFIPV

Sequence of Glucocorticoid receptor (Homo sapiens) (P04150 whole entry, looked up, the tested form may be a part): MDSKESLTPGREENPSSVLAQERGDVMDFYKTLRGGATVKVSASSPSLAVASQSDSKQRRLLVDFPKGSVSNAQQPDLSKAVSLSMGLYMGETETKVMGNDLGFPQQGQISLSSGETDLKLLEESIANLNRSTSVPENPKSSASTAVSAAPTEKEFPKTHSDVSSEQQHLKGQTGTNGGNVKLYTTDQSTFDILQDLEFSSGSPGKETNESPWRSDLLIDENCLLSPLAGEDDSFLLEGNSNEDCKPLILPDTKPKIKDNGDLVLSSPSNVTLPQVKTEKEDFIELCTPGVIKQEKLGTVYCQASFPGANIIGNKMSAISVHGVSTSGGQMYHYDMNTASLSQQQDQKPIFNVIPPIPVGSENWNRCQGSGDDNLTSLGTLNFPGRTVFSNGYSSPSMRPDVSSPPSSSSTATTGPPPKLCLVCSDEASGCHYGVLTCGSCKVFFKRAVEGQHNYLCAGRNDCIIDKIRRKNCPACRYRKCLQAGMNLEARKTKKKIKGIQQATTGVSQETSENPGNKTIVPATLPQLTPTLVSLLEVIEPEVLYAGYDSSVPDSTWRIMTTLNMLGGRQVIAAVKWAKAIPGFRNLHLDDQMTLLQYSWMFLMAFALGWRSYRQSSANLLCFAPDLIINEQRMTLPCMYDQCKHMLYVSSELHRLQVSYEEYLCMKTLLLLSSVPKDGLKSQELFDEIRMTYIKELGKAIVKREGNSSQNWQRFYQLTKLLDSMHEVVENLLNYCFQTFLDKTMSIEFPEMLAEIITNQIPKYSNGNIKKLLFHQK
Sequence of Cytochrome P450 3A4 (Homo sapiens) (P08684 whole entry, looked up): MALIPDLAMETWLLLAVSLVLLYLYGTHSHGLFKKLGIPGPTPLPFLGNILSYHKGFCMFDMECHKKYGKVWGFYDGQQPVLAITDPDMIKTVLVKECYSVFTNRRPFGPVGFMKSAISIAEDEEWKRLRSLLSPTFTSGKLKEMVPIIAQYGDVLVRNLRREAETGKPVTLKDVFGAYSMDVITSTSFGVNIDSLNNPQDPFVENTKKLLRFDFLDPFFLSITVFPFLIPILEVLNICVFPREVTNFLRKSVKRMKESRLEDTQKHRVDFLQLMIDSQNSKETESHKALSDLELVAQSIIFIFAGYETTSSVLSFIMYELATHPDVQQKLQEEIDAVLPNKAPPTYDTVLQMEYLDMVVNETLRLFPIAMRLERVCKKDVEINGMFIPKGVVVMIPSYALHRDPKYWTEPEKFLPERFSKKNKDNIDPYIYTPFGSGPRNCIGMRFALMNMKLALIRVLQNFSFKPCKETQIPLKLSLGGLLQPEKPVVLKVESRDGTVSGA
Sequence of 3',5'-cyclic-AMP phosphodiesterase 4B (Homo sapiens) (Q07343 whole entry, looked up): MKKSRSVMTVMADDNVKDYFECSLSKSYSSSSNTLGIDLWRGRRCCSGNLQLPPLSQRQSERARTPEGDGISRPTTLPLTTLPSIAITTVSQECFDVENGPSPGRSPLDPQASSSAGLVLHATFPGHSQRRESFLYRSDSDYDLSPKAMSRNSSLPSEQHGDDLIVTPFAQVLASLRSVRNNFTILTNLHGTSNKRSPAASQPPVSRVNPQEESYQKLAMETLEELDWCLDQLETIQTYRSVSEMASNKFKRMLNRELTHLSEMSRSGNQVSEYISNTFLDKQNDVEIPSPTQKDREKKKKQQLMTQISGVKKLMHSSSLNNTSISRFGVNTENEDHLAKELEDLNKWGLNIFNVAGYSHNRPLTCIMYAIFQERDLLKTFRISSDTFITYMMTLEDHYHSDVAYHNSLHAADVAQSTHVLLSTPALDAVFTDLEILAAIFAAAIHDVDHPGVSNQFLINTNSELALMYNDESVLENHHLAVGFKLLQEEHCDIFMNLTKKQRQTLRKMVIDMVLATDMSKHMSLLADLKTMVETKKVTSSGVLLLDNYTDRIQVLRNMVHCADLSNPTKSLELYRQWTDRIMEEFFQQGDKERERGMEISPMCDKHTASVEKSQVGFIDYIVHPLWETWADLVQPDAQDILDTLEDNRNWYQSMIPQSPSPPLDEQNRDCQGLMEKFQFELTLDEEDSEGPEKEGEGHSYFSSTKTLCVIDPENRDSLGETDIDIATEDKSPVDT
Sequence of Cytochrome P450 1A2 (Homo sapiens) (P05177 whole entry, looked up): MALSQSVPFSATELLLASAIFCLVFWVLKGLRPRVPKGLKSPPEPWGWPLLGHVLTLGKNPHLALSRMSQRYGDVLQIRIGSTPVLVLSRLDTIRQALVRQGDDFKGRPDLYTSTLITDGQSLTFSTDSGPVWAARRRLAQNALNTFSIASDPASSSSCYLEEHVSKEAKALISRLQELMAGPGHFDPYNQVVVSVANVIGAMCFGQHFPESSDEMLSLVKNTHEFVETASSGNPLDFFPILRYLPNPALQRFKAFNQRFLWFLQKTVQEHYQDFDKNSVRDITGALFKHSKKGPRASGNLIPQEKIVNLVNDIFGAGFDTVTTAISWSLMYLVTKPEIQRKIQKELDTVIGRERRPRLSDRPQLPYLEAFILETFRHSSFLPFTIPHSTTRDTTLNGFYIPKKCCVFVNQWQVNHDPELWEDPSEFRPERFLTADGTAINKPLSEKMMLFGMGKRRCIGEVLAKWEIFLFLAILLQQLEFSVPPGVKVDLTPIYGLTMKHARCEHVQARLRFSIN
Sequence of Lysosomal acid glucosylceramidase (Homo sapiens) (P04062 whole entry, looked up): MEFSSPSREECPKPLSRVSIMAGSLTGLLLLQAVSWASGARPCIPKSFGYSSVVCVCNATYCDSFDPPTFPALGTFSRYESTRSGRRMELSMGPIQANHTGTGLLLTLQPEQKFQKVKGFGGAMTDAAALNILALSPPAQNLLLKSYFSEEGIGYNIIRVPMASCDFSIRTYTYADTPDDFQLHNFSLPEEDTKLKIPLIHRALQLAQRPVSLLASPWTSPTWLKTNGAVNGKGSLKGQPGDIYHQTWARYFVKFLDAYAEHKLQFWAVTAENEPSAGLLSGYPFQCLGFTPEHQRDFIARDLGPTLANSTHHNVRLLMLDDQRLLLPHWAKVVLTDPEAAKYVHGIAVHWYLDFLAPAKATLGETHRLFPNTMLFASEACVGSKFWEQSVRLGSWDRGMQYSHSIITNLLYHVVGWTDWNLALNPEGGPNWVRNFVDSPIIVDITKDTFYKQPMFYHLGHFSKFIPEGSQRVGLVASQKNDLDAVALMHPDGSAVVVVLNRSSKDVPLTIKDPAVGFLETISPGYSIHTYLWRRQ
Sequence of Ubiquitin carboxyl-terminal hydrolase 1 (Homo sapiens) (O94782 whole entry, looked up): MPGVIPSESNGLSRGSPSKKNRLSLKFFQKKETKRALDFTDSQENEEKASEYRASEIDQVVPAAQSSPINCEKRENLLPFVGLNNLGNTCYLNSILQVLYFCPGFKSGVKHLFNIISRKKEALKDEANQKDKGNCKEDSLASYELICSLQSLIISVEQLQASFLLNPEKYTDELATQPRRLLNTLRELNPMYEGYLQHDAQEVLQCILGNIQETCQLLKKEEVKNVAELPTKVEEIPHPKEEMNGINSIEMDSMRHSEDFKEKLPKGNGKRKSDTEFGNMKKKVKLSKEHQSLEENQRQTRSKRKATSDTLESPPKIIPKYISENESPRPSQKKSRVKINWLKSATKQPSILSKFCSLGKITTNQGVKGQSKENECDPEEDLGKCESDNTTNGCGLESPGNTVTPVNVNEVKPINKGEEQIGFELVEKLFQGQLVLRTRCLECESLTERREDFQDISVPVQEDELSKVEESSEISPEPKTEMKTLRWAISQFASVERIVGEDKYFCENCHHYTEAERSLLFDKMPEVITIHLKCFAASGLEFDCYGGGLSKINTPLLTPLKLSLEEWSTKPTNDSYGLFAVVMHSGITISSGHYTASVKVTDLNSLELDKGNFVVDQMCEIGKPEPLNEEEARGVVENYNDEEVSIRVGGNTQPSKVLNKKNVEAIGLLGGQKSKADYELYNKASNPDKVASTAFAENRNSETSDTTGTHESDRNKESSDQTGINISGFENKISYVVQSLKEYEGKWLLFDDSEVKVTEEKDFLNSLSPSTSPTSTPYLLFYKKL
Sequence of Dual specificity protein kinase CLK4 (Homo sapiens) (Q9HAZ1 whole entry, looked up): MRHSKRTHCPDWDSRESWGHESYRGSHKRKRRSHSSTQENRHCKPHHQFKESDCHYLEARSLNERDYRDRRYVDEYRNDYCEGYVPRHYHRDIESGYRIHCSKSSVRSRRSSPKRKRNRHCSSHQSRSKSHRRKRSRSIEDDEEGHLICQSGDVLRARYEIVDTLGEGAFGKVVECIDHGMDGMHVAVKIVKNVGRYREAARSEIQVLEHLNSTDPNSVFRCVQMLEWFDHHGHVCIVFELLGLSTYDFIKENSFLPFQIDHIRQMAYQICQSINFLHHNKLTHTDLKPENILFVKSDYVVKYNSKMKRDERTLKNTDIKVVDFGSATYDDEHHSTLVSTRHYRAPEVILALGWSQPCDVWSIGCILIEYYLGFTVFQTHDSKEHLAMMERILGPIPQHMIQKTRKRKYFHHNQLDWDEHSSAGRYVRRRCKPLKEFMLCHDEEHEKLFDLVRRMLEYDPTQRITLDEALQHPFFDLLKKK

As to `COc1cccc(Cn2c(=O)c(-c3cn(C)c4ccccc34)nc3cncnc32)c1`, the Potency is more than 11.4 µM in test [1], 1 µM (active) in test [3], more than 9.22 µM in test [6] and more than 46 µM in [7]. Further, the activity change, negative = inhibition is 2.97% in test [2] and -0.984% in test [4]. The activity, negative = inhibition in test [5] was -0.403%. Moreover, the Potency result in test [8], in test [9], in test [10], in test [11], in [12] and in test [13] was “inactive” each time. Also, in test [14], the Potency entry is “inactive”. Besides, the result in test [15] was inactive.
Consider `COc1ccccc1CNc1ccnc(-c2cccc(C#N)c2)n1`, for which the Potency was more than 11.4 µM in [1]; 0.794 µM (active) in test [3]; more than 46 µM in test [6]; more than 46 µM in test [7]; 3.98 µM (active) in [16]; 3.98 µM (active) in test [17]. For the same compound, the Potency was 7.94 µM (active) in [11], 7.94 µM (active) in test [12] and 3.16 µM (active) in [13]. Moreover, the values for the activity change, negative = inhibition in [2] and in test [4] were -13.8% and 8.07%, respectively. Further, the activity, negative = inhibition in test [5] was -11.8%. Moreover, the Potency entry in test [8], in test [9], in test [10] and in test [14] was “inactive” in each case. Also, in [15], the outcome was inactive.
On to `COc1ccc(CNc2cc(-c3cccnc3)ncn2)c(OC)c1`, for which the Potency in test [1] is more than 11.4 µM; in test [3], 1.26 µM (active); in test [6] it was more than 46 µM; in test [7] it was more than 46 µM; in [16], 1.58 µM (active); in [11], 8.91 µM (active). Moreover, the Potency in test [12] was 8.91 µM (active); in test [13], 10 µM (active). In addition, the activity change, negative = inhibition in test [2] was -14.6%; in test [4], 10.5%. For the same compound, the activity, negative = inhibition in test [5] was 2.95%. The Potency result in test [8], in test [9], in test [10] and in test [14] was “inactive” each time. For the same compound, the result in test [15] was inactive.
Turning to `COCCn1c(=O)c(-c2cc(F)cc(F)c2)nc2cncnc21`, the Potency in [1] was more than 11.4 µM; in test [3] it was 2 µM (active); in test [6], more than 9.22 µM; in test [7], more than 46 µM. Besides, the activity change, negative = inhibition in [2] was -5.19%; in test [4], 1.95%. For the same compound, the activity, negative = inhibition in [5] is -7.77%. In addition, the Potency result in test [8], in test [9], in test [10], in [11], in test [12] and in [13] was “inactive” each time. For the same compound, the Potency entry in test [14] was “inactive”. In test [15], the outcome was inactive.
With `Cc1cccc(CNc2ncncc2-c2ccc(C(=O)N(C)C)cc2)c1`, the Potency in [1] was more than 11.4 µM; in [3], 15.8 µM (active); in test [6], more than 46 µM; in [7], more than 46 µM; in [16], 0.631 µM (active). The activity change, negative = inhibition in test [2] was -19%; in test [4], 11.4%. Moreover, the activity, negative = inhibition in test [5] was 1.97%. Further, the Potency entry in [8], in test [9], in test [10], in test [11], in test [12] and in test [13] was “inactive” each time. Besides, in [14], the Potency entry is “inactive”. In [15], the outcome was inactive.
